According to PubChem BioAssay (Tox21):
“And” between values parts separate entries of the source, which are not always exact repeats. Equal values may be shown once. Inconclusive results are not listed. A call without a number means that no potency is given here. A number with no mark means an inactive call. The source made the active and inactive calls. Unless noted, calls follow the shape of the dose curve; as a rule, active = well fitted curve in the direction sought with a large enough effect in the repeat runs; inconclusive = weak or mixed curves; inactive = no such curve, though single readings can be large; an effect the other way counts as inactive or inconclusive.

Key:
[1] = qHTS assay to identify small molecule antagonists of the retinoid acid receptor (RAR) signaling pathway - cell viability counter screen (AID 1159551); also: nearly all actives have a fitted effect of over 35% in size; also: potency is read from the fitted curve at half-maximal effect
In short: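 Following overnight attachment, C3RL4 reporter cells received DMSO-dissolved compounds and then retinol (1 uM final). Six hours later at 37 C, ATP content was measured by CellTiter-Glo luminescence.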

[2] = qHTS assay to identify small molecule antagonists of the estrogen related receptor (ERR) signaling pathway from Tox21 library - cell viability counter screen (AID 1224834); also: nearly all actives have a fitted effect of over 30% in size; also: potency is read from the fitted curve at half-maximal effect
In short: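 Viability readout (CellTiter-Fluor fluorescence, 30 min at 37 C) multiplexed with the ERR assay; cells treated 17.5 h at 37 C with compounds delivered in DMSO.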

[3] = biological target: Luciferin 4-monooxygenase (Photinus pyralis) (UniProt P08659); assay: qHTS assay to identify small molecule inhibitors of firefly luciferase (AID 1224835); also: nearly all actives have a fitted effect of over 25% in size; also: potency is read from the fitted curve at half-maximal effect
In short: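 Inhibition of purified Photinus luciferase is measured by luminescence. Substrate levels (D-luciferin, ATP) sit at their KM values. Each compound is tested in a concentration series.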

[4] = qHTS assay to identify small molecule agonists of the constitutive androstane receptor (CAR) signaling pathway - cell viability counter screen (AID 1224836); also: nearly all actives have a fitted effect of over 45% in size
In short: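 Using CellTiter-Fluor, viability of HepG2 cells harbouring hCAR and CYP2B6-2.2kb was measured following 23 h incubation with a 15-concentration compound series plus PK11195 (0.75 uM final).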

[5] = qHTS assay to identify small molecule antagonists of the constitutive androstane receptor (CAR) signaling pathway - cell viability counter screen (AID 1224837); also: nearly all actives have a fitted effect of over 45% in size; also: potency is read from the fitted curve at half-maximal effect
In short: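 Fluorescence from CellTiter-Fluor served as the viability signal. Human hepatoma HepG2 cells stably bearing hCAR and CYP2B6-2.2kb received compound plus CITCO (50 nM final) for 23 hr.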

[6] = biological target: Nuclear receptor subfamily 1 group I member 3 (Homo sapiens) (UniProt Q14994); assay: qHTS assay to identify small molecule agonists of the constitutive androstane receptor (CAR) signaling pathway (AID 1224839); also: nearly all actives have a fitted effect of over 15% in size; also: potency is read from the fitted curve at half-maximal effect;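 as to activation: HepG2 cells stably carrying human CAR and a CYP2B6 luciferase reporter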
In short: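 Double-stable HepG2 cells (hCAR, CYP2B6-2.2kb) seeded 4 h before compound addition. Exposure 24 h with 0.75 uM PK11195 final. Luciferase detected by ONE-Glo.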

[7] = qHTS assay to identify small molecule agonists of the estrogen related receptor signaling pathway with the pleiotropic PPARgamma coactivator (PGC) from Tox21 10K library (AID 1224842); also: nearly all actives have a fitted effect of over 15% in size; also: potency is read from the fitted curve at half-maximal effect
In short: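 Luminescence from One-Glo (30 min, room temperature) measured after PGC/ERR cells had 18 h at 37 C with pinned compound (23 nL in DMSO). Cells had been seeded at 2,000 per well and pre-incubated 6 h.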

[8] = biological target: Thyrotropin receptor (Homo sapiens) (UniProt P16473); assay: qHTS assay to identify small molecule agonists of the thyroid stimulating hormone receptor (TSHR) signaling pathway (AID 1224843; calls by dose curve; also: nearly all actives have a fitted effect of over 45% in size)
In short: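 HEK293 cells stably bearing the thyrotropin receptor were plated at 800 cells/well and challenged with compound (30 min, RT). Accumulated cAMP was quantified via cAMP-d2 competing for cryptate-tagged antibody.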

[9] = qHTS assay to identify small molecule agonists of the retinoic acid receptor (RAR) signaling pathway (AID 1159553); conditions: C3RL4 RARE luciferase reporter, agonist, 6 h; activation: at 73.3 µM (top of the series) unless noted
In short: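 Cell line C3RL4, RARE luciferase reporter. Treatment: compounds in DMSO, 6 hr, 37 C, 5% CO2, after overnight plating. Detection: luminescence, 30 min RT after reagent.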

[10] = biological target: Nuclear receptor subfamily 1 group I member 3 (Homo sapiens) (UniProt Q14994); assay: qHTS assay to identify small molecule antagonists of the constitutive androstane receptor (CAR) signaling pathway (AID 1224838);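 also: HepG2 cells stably expressing hCAR with CYP2B6 luciferase reporter stimulated by CITCO; nearly all actives have a fitted effect of over 40% in size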; also: potency is read from the fitted curve at half-maximal effect
In short: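 Quantitative HTS in double-stable HepG2-CYP2B6-hCAR cells. After 4 h plating, cells get compound (15 concentrations) and CITCO at 50 nM final, incubate 24 h at 37 C, then ONE-Glo luminescence is read.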

[11] = qHTS assay to identify small molecule antagonists of the estrogen related receptor signaling pathway with the pleiotropic PPARgamma coactivator (PGC) from Tox21 10K library - cell viability counter screen (AID 1224840; active = well fitted cell-killing curve with a large enough effect in the repeat runs, not every such curve was filed as active; also: nearly all actives have a fitted effect of over 40% in size; also: potency is read from the fitted curve at half-maximal effect)
In short: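 Compounds in DMSO, alongside positive and negative controls, were pinned onto PGC/ERR cells (2,000 per well). Exposure lasted 17.5 hours at 37 C, followed by a 30-minute CellTiter-Fluor incubation and fluorescence reading.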

[12] = qHTS assay to identify small molecule antagonists of the estrogen related receptor signaling pathway with the pleiotropic PPARgamma coactivator (PGC) from Tox21 10K library (AID 1224841; call rule not given here; also: actives are mostly falling curves and most rising ones were filed inactive; nearly all actives have a fitted effect of over 50% in size; also: potency is read from the fitted curve at half-maximal effect)
In short: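 Compound exposure ran 18 hours at 37 C in PGC/ERR cells (2,000/well) that had first rested 6 hours in a 37 C/5% CO2 incubator. Luciferase activity was then detected with One-Glo after a 30-minute room-temperature step.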

[13] = qHTS assay to identify small molecule antagonists of the retinoic acid receptor (RAR) signaling pathway (AID 1159552; also: nearly all actives have a fitted effect of over 50% in size; also: potency is read from the fitted curve at half-maximal effect)
In short: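 C3RL4 RARE-luc cells, overnight plating; retinol 1 uM final added right after compound; 6 hr 37 C; luciferase read at 30 min RT.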

[14] = qHTS assay to identify small molecule antagonists of the estrogen related receptor (ERR) signaling pathway - cell viability counter screen (AID 1224818);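 also: viability measured after 17.5 h of compound exposure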
In short: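 Here, ERR cells are plated at 2,000 cells per well, allowed 6 h to attach, and treated with compounds in DMSO for 17.5 h at 37 C. CellTiter-Fluor is then added and fluorescence read after 30 min.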

[15] = qHTS assay to identify small molecule antagonists of the estrogen related receptor (ERR) signaling pathway (AID 1224819;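 also: luminescence from an ERR-driven luciferase reporter measured with One-Glo reagent; nearly all actives have a fitted effect of over 50% in size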)
In short: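 LOPAC library screened for antagonism as reduced One-Glo luminescence in ERR reporter cells (2,000/well). Compounds were added after 6 h pre-incubation and left 18 h at 37C; reading followed a 30 min room-temperature reagent step.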

[16] = qHTS assay to identify small molecule agonists of the estrogen related receptor (ERR) signaling pathway (AID 1224820)
In short: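 Quantitative HTS of the LOPAC library used NTP ERR reporter cells treated 18 h at 37 C. Signal is luminescence after One-Glo addition and a 30 min room-temperature incubation.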

[17] = test system: estrogen-related receptor alpha (ERRalpha) with PGC-1alpha coactivator, human; assay: qHTS assay to identify small molecule antagonists of the estrogen related receptor signaling pathway with the pleiotropic PPARgamma coactivator (PGC) (AID 1224821; calls by dose curve;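 also: lower luminescence signal means antagonism of PGC/ERR signalling; nearly all actives have a fitted effect of over 50% in size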)
In short: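 Quantitative HTS for antagonism: PGC/ERR cells received compounds after 6 h attachment and were incubated 18 h at 37 C, with luminescence (One-Glo) as the endpoint.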

[18] = qHTS assay to identify small molecule antagonists of the estrogen related receptor signaling pathway with the pleiotropic PPARgamma coactivator (PGC) cell viability counter screen (AID 1224822;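 also: viability read after 17.5 h compound exposure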)
In short: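 qHTS format, DMSO compound stocks pin-transferred onto PGC/ERR cells 6 h after plating; 17.5 h exposure at 37 C, then CellTiter-Fluor fluorescence.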

[19] = qHTS assay to identify small molecule agonists of the estrogen related receptor signaling pathway with the pleiotropic PPARgamma coactivator (PGC) (AID 1224823)
In short: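 Cell-based luciferase assay in the NTP-supplied PGC/ERR line, 2,000 cells/well; 18 h compound exposure at 37 C, luminescence after One-Glo.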

Nuclear receptor subfamily 1 group I member 3 (Homo sapiens), sequence (Q14994 whole entry, looked up): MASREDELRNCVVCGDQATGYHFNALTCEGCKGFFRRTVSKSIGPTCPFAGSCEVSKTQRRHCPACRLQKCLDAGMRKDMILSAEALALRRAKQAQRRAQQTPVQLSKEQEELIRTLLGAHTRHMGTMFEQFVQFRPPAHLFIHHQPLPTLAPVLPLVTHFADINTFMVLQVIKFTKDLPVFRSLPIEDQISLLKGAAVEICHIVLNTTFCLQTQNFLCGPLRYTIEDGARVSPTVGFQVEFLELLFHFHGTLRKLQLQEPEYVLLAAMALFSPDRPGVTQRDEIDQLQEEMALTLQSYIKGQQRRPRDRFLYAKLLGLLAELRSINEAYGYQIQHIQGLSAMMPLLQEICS
Luciferin 4-monooxygenase (Photinus pyralis), sequence (P08659 whole entry, looked up): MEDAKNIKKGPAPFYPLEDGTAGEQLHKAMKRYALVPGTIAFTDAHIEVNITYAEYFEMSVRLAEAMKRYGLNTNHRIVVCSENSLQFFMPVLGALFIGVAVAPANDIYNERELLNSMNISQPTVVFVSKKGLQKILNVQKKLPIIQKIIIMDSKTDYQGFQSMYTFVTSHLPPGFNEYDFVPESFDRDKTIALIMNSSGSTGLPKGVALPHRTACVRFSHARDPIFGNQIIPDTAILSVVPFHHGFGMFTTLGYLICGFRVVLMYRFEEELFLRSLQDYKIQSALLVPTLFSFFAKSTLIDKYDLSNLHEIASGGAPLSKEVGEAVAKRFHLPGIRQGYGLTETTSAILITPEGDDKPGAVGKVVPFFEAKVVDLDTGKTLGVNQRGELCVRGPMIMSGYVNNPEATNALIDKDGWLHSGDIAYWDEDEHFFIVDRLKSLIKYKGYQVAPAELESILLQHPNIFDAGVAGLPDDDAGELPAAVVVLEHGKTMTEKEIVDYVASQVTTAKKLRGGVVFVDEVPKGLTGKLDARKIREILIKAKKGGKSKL
Thyrotropin receptor (Homo sapiens), sequence (P16473 whole entry, looked up): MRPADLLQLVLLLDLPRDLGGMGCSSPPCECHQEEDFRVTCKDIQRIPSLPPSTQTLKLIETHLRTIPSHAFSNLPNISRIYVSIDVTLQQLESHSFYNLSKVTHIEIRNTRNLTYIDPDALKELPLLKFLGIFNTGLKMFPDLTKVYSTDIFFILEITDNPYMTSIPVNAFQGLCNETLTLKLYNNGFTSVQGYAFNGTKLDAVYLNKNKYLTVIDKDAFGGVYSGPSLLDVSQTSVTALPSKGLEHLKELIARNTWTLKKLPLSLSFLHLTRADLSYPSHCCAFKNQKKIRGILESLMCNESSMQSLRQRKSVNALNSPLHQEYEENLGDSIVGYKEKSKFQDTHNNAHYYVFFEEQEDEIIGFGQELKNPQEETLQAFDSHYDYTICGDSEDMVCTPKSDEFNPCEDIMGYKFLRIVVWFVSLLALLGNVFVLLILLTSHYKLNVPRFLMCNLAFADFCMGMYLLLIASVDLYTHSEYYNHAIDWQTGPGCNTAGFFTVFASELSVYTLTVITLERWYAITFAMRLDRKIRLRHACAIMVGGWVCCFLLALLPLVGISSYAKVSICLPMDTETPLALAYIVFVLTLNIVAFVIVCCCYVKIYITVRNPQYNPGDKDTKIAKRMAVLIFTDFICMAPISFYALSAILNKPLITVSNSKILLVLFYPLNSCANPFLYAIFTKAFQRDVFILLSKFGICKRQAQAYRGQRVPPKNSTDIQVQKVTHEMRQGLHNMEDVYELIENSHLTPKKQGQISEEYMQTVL

CCO[C@@H]1O[C@H](C(COCc2ccccc2)OCc2ccccc2)[C@H](OCc2ccccc2)[C@H]1O (stereo not given in full)
Potency [1]: inactive
Potency [2]: 26.6 µM (active)
Potency [3]: inactive
Potency [4]: inactive
Potency [5]: inactive
Potency [6]: inactive
Potency [7]: inactive
Potency [8]: inactive

C[C@H]1NCc2cc(-c3ccc4c(=O)c(C(=O)O)cn(C5CC5)c4c3OC(F)F)ccc21
activity change, negative = cytotoxicity [1]: 0.739% [at 19 µM]
Potency [9]: inactive
viability change, negative = cytotoxic [2]: -0.362% [at 19 µM]
activity change, negative = inhibition [3]: -0.0227% [at 23.6 µM]
viability change, negative = cytotoxic [4]: 8.47% [at 19 µM]
activity, negative = inhibition [10]: 10.2% [at 19 µM]
activation [6]: -2.33% [at 19 µM]
viability change, negative = cytotoxic [11]: 5.39% [at 19 µM]
activation [8]: 2.59% [at 19 µM]

Nc1cc(Cl)c(O)c(Cl)c1
Potency [1]: inactive
Potency [2]: inactive
Potency [3]: inactive
Potency [4]: inactive
Potency [5]: inactive
Potency [10]: inactive
Potency [11]: inactive
Potency [12]: inactive
Potency [7]: inactive

O=C(c1ccc(O)c(O)c1)c1ccc(O)cc1O
Potency [1]: inactive
Potency [13]: inactive
Potency [3]: 70.9 µM (active)
Potency [4]: inactive
Potency [5]: inactive
Potency [10]: inactive
Potency [6]: inactive
Potency [12]: 68.5 µM (active)
Potency [8]: inactive

CCOc1ccc2ccccc2c1C(=O)N[C@@H]1C(=O)N2[C@@H]1SC(C)(C)[C@@H]2C(=O)O
Potency [1]: inactive
Potency [9]: inactive
Potency [2]: inactive
Potency [3]: inactive
Potency [4]: inactive
Potency [5]: inactive
Potency [11]: inactive
Potency [12]: inactive
Potency [8]: inactive

CC(C)NC[C@@H](O)COc1ccc(CC(N)=O)cc1
Potency [1]: inactive
Potency [9]: inactive
Potency [2]: inactive
Potency [3]: inactive
Potency [4]: inactive
Potency [11]: inactive
Potency [8]: inactive

O=c1[nH]c2ccccc2n1CCCN1CCN(C(c2ccccc2)c2ccccc2)CC1
Potency [1]: inactive
Potency [2]: 23.7 µM (active)
Potency [3]: inactive
Potency [6]: inactive
Potency [11]: 23.7 µM (active)
Potency [8]: inactive

CC(C)=CCNc1ncnc2c1ncn2[C@@H]1O[C@H](CO)[C@@H](O)[C@H]1O
Potency [1]: 13.3 µM (active)
Potency [13]: 23.7 µM (active)
Potency [3]: inactive
Potency [5]: 3.35 µM (active)
Potency [11]: inactive
Potency [12]: inactive
Potency [7]: 5.96 µM (active)
Potency [8]: inactive

COc1cc2nc(N3CCN(C(=O)c4ccco4)CC3)nc(N)c2cc1OC
activity change, negative = cytotoxicity [1]: -9.47% [at 19 µM]
viability change, negative = cytotoxic [4]: -2.7% [at 19 µM]
activity change, negative = cytotoxicity [5]: -2.45% [at 19 µM]
activity, negative = inhibition [10]: 3.26% [at 19 µM]
activation [6]: 0.371% [at 19 µM]
activation [8]: -0.792% [at 19 µM]

c1ccc(SSc2ccccc2)cc1
Potency [1]: inactive
Potency [2]: inactive
Potency [4]: inactive
Potency [5]: inactive
Potency [10]: 43.6 µM (active)
Potency [6]: inactive
Potency [11]: inactive

Fc1ccc(C(c2ccc(F)cc2)N2CCNCC2)cc1
Potency [1]: inactive
Potency [2]: inactive
Potency [3]: inactive
Potency [5]: inactive
Potency [10]: inactive
Potency [6]: inactive
Potency [11]: inactive
Potency [8]: inactive

O=C1c2ccccc2C(=O)N1SC1CCCCC1
Potency [1]: inactive
Potency [2]: 68.6 µM (active)
Potency [3]: 25.2 µM (active) and 17.8 µM (active)
Potency [4]: inactive
Potency [10]: 68.5 µM (active)
Potency [6]: inactive
Potency [11]: inactive
Potency [8]: inactive

CC(C)=CCC1=C(O)c2ccccc2C(=O)C1=O
Potency [1]: inactive
Potency [13]: inactive
Potency [9]: inactive
Potency [10]: inactive
Potency [6]: 27.1 µM (active)
Potency [12]: 2.42 µM (active)
Potency [7]: inactive

CCCCN(CCCC)CC(O)c1cc(Cl)cc2c1-c1ccc(Cl)cc1/C2=C/c1ccc(Cl)cc1 (stereo not given)
Potency [1]: inactive
Potency [9]: inactive
outcome [14]: inactive
Potency [15]: inactive
outcome [16]: inactive
Potency [17]: inactive
Potency [18]: inactive
outcome [19]: inactive
Potency [2]: 26.6 µM (active)
Potency [3]: inactive
Potency [4]: inactive
Potency [10]: inactive
Potency [12]: inactive
Potency [8]: inactive
